Results on 30 molecules are retold here after PubChem BioAssay AID1825 (The Scripps Research Institute Molecular Screening Center, 2009).

The whole screen tested about 290,000 compounds, of which about 2,300 (0.79%) were called active. The list comes from a sample in which actives are over-represented; it also holds similar structures and randomly drawn compounds. A number with no mark means an inactive call. Rule as the data show it: active = inhibition above about 22%; inactive = the rest.

The test can be described thus: cytotoxicity in IEC-6 intestinal epithelial cells, primary screen, cytotoxicity control for KLF5 inhibitor project, cell-based, luminescence (AID 1825).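 Also: 0% = plate median of test compound wells and 100% = cytotoxic reference compound wells.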 As to conditions: IEC-6 cytotoxicity, luminescence viability; at 5 µM; hits give high values.
A word on the inhibition: it is the drop in the measured response relative to a control, in per cent. As for `COc1cc(OC)cc(C(=O)N[C@H](C(=O)Nc2nc3ccccc3[nH]2)C(C)C)c1`, the inhibition is 18.7%. Next, `Cc1ccc(/C=C2\CCn3c2nc2cc(C(=O)O)ccc2c3=O)c(C)c1`: 1.8%; `COc1cccc(CNC(=O)CCC2CCCN(C(=O)c3ccc(F)c(Cl)c3)C2)c1` (stereo not given): 1.1%; `COc1ccc(CNS(=O)(=O)c2ccc(-c3cnc(C4CC4)o3)cc2)cc1`: -1.9%. As for `COc1cc2c(cc1OC)CN(C(=O)c1ccc(S(=O)(=O)N3CCCCCC3)cc1)CC2`, the inhibition was 0.2%. On to `Cc1cccc(CS(=O)(=O)c2ncc(Cl)c(C(=O)Nc3ccc(F)cc3)n2)c1`, for which the inhibition is 77.4% (active). Regarding `O=C(CNC(=O)c1ccc(Br)o1)Nc1ccccc1`, the inhibition was -1.9%.

On to `Cc1onc(NC(=O)c2ccc([N+](=O)[O-])o2)c1Br`, for which the inhibition is 46.1% (active). Take `C/C(=N\NC(=O)Cc1ccc(Cl)cc1)c1ccccn1`: the inhibition was -2.8%. As for `CCc1nn(CCCC(=O)Nc2ccc(C)c(C)c2)c(=O)c2cc3occc3n12`, the inhibition is -1.7%.

Regarding `Cc1cc(C)n2nc(C(=O)NC(C)(C)C)nc2n1`, the inhibition was 3.3%. To `O=C(NCCc1nnc2ccc(SCC(=O)N3CCOCC3)nn12)c1ccccc1` belongs -3.4%. As for `CN(NC(=O)c1ccccc1)c1nc2ccccc2nc1C(F)(F)F`, the inhibition was -0.3%. To `COc1cccc(C(=O)Nc2ccc(N3CCN(C(=O)c4ccco4)CC3)cc2)c1` belongs 45% (active); to `O=C(c1ccccc1F)N(Cc1ccccc1)Cc1ccccc1`, -1.4%. To `O=C(Cc1ccccc1)Nc1ccc(NC(=O)c2cccnc2)cc1` belongs 0.2%; to `COC(=O)NC1(C(F)(F)F)NC(=O)N(C2CCCCC2)C1=O` (stereo not given), 1.9%. Turning to `Cc1cnc(C(=O)Oc2cccc(Cl)c2Cl)cn1`, the inhibition was 5.1%. Turning to `COc1ccc(Nc2cc(Cl)ccc2C(=O)O)cn1`, the inhibition was -1.3%.

Consider `CC(=O)c1ccc(Oc2cc(C)nc(-n3nc(C)cc3C)n2)cc1`, for which the inhibition was 85.4% (active). With `COc1ccc(S(=O)(=O)N2CCC(C(=O)NCc3ccco3)CC2)cc1C`, the inhibition is -0.7%. Next, `CC(C)OCCCNc1ncnc2c1[nH]c1ccc(F)cc12`: 31.5% (active). To `O=C(Cc1ccc([N+](=O)[O-])cc1)Nc1ccc(C(=O)N2CCOCC2)cc1` belongs -2.8%. As to `COc1cccc(CNC(=O)c2nnn(CC(=O)Nc3cc(Cl)ccc3C)c2N)c1`, the inhibition was 19.7%. Next, `S=C(Nc1ccc(Br)cc1)NC1CCN(Cc2ccccc2)CC1`: 11.3%. Next, `COc1cc(C(=O)OC2CCOC2=O)c([N+](=O)[O-])cc1OC` (stereo not given): -4%; `CC(=O)Nc1ccc(Nc2c3ccccc3nc3ccccc23)cc1`: 95.3% (active); `O=C(Nn1cc(C(=O)N2CCN(c3ccccc3F)CC2)c2ccccc2c1=O)c1cnccn1`: 23.7% (active). Next, `Cc1ccc(-n2ncc3c2CC(C)(C)CC3NC(=O)Cc2c(C)noc2C)cc1` (stereo not given): 4%; `Cc1ccc(-c2cc(=O)c3ccc(Cl)cc3[nH]2)cc1`: 0.6%.
